ChEMBL document CHEMBL1157539, “Thousands of chemical starting points for antimalarial lead identification” (Nature, 2010)

Tested on: Plasmodium falciparum
Assay: GSK_TCMDC: Inhibition of Plasmodium falciparum Dd2 in whole red blood cells, using parasite LDH activity as an index of growth. Test compounds present at 2uM
Type: functional

Row | Structure (SMILES) | Inhibition
1 | CCOc1cc(C(C)C)ccc1N1CCN(CCCCNC(=O)c2ccc(NC(=O)c3ccc(Cl)cc3)cc2)CC1 | 97%
2 | CC(C)COc1ccc(Cl)cc1Cc1ccc(-c2nc3cc(CCN(C)C)ccc3[nH]2)o1.Cl | 7%
3 | CC(C)c1cn2c3c(cc(C(=O)N[C@@H](Cc4ccccc4)[C@H](O)CNC4CCCCC4)cc13)N(C)S(=O)(=O)CC2.O=CO | 99%
4 | Cc1noc(C)c1-c1cccc(CNCc2ccc(-c3ccc(-c4nc5ccccc5[nH]4)s3)cc2)c1.O=C(O)C(F)(F)F | 79%
5 | CCOC(=O)c1ccc(-c2cnc(N)c(-c3nc4cccc(C)c4[nH]3)c2)cc1 | 79%
6 | Cc1cccc(Nc2nccc(NCC(O)c3cccc(C(F)(F)F)c3)n2)c1 (stereo not given) | 94%
7 | N=C(N)NN=CC(=O)Nc1ccc(C(F)(F)F)cc1.O=S(=O)(O)O | 9%
8 | Fc1ccccc1CNc1ncc(-c2ccsc2)c(-c2nccs2)n1 | 71%
9 | O=C(/C=C/c1ccc(Cl)c(Cl)c1)NCCCCCN1CCCC(C(=O)Nc2ccc(Cl)c(Cl)c2)C1 (stereo not given) | 11%
10 | Cc1cc(NCCC(=O)NCCOc2ccccc2)nc(Nc2ccccc2)n1.O=C(O)C(F)(F)F | 55%
11 | Cc1nc(-c2ccc(-c3ccc(C(=O)Nc4ccc(I)c(OCC5CCCN5C)c4)cc3)c(C)c2)no1.Cl (stereo not given) | 39%
12 | O=C(Nc1ccc(Oc2ccccc2)cc1)N[C@@H](Cc1ccc(O)cc1)C(=O)NC1CCN(Cc2ccc(O)c([N+](=O)[O-])c2)C1 (stereo not given in full) | 0%
13 | COc1ccc2nccc(N3CCC(SCCNCc4cc5c(cn4)OCCO5)C3)c2n1.Cl (stereo not given) | 100%
14 | COc1ccc2cc(C(C)NC3CCN(c4cccc(NC(=O)c5ccncc5)c4)CC3)ccc2c1 (stereo not given) | 6%
15 | COCCCNc1sc(S(=O)(=O)c2ccccc2)nc1S(=O)(=O)c1ccc(C)cc1 | 44%
16 | COCCNCc1ccc(-c2ccccc2CNC2CCN(Cc3ccccc3)CC2)cc1.O=C(O)C(F)(F)F | 28%
17 | COc1ccc(N2CCN(C(CNC(=O)C3CCCCC3)c3ccc4c(c3)OCO4)CC2)cc1 (stereo not given) | 83%
18 | Cc1cccc(Nc2nc(N)c3ccccc3n2)c1.Cl | 49%
19 | Cc1cc(Nc2cccc(C#N)c2)nc(Nc2ccccc2C)n1 | 46%
20 | CN(C(=O)/C=C/c1cc(C(F)(F)F)ccc1F)C1CCN(CCCCCNC(=O)/C=C/c2ccc(Cl)c(Cl)c2)CC1 | 68%

Row | Structure (SMILES) | Inhibition
21 | NC(=O)c1cc2nc(Nc3ccc(F)cc3)nc(Nc3ccc(S(N)(=O)=O)cc3)c2[nH]1.O=CO | 99%
22 | Cc1ccc2[nH]c(C)cc(=NN=Cc3cccc(F)c3)c2c1 | 99%
23 | Cc1ccc(/C=C/C(=O)N2CCC(CCN3CCC(c4c[nH]c5ccccc45)CC3)CC2)cc1C | 5%
24 | CCn1ncc(Cl)c1CN(C)S(=O)(=O)c1ccc2ccccc2c1 | 91%
25 | Cc1cc(CN2CCC(N3CC(c4ccccc4)(c4ccccc4)OC3=O)C2)ccc1O (stereo not given) | 68%
26 | CCC(C)NS(=O)(=O)c1ccc2nc(Nc3ccc(C)cc3)n([C@H](C)C(C)(C)C)c2c1 (stereo not given in full) | 98%
27 | Cc1cc(NC(=O)c2cccs2)ccc1OC1CCN(Cc2ccc(C#N)cc2)C1.O=C(O)C(F)(F)F (stereo not given) | 61%
28 | CCCCc1ccc(C(=O)Nc2ccc3nc(N4CCN(CC)CC4)cc(C)c3c2)cc1 | 13%
29 | CCOC(=O)c1cncc(/C=C/c2cc(C)cnc2N)c1 | 3%
30 | CC1CN(c2ccc(NC(=O)c3ccsc3)cc2C(=O)N2CCN(Cc3ccc(C(C)(C)C)cc3)CC2)CC(C)O1 (stereo not given) | 80%
31 | O=C(Cn1c(SCc2cccc(F)c2F)cc(=O)c2ccccc21)N(CCc1c[nH]cn1)Cc1ccc(-c2ccc(C(F)(F)F)cc2)cc1 | 72%
32 | Cc1n[nH]c2ccc(-c3cc(OC[C@@H](N)Cc4ccccc4)cnc3-c3ccc(OCc4cccc(F)c4)cc3)cc12.O=C(O)C(F)(F)F | 59%
33 | O=C(Cc1cccs1)NC(CCCN1CCC(Oc2cccc(Cl)c2)CC1)c1ccc(Cl)c(Cl)c1 (stereo not given) | 70%
34 | Nc1cccc(CNCc2ccc(-c3cccc(-c4nc5ccccc5[nH]4)c3)cc2)c1.O=C(O)C(F)(F)F | 78%
35 | Cc1cccc2nc(-c3cccc(-c4cccc(NC(=O)Cc5ccc[n+]([O-])c5)c4)c3)[nH]c12 | 99%
36 | Cl.N=C(N)NN=Cc1c2ccccc2c(Cl)c2cc(Cl)ccc12 | 28%
37 | Cc1cc(NC(=O)c2ccc(S(=O)(=O)N(Cc3ccccc3)C(C)C)cc2)no1 | 67%
38 | O=S(=O)(c1cc(Cl)sc1Cl)N(CCC(O)(C(F)(F)F)C(F)(F)F)Cc1cccc(O)c1 | 97%
39 | O=C(Nc1cccc(-c2nn3ncccc3c2-c2ccnc(Nc3ccccc3)n2)c1)c1c(F)cccc1F | 96%
40 | C=CCOC(=O)N1CCC(CNCc2cccc(-c3ccc(-c4nc5cccc(C)c5[nH]4)cc3)c2)C1.O=C(O)C(F)(F)F (stereo not given) | 82%
